Holding throughout (test): NCI-60 one-dose screen, 48 h (100 = growth as untreated, 0 = no growth, -100 = all killed)
The test system of one test is T-47D breast. As to conditions: 10 µM.
The subject of another test is BT-549 breast. As to conditions: 10 µM unless noted.
The subject of a further test is MDA-MB-435 melanoma. As to conditions: 10 µM unless noted.
The next test has as its system SW-620 colon. As to conditions: 10 µM unless noted.
The next test concerns MCF7 breast. As to conditions: 10 µM unless noted.
In another test the test system is HCT-116 colon. As to conditions: 10 µM unless noted.
The subject of the next test is HCC-2998 colon. As to conditions: 10 µM unless noted.
The subject of a further test is KM12 colon. As to conditions: 10 µM unless noted.

This is part of a sample that, as a whole, favours compounds with a hit. Of some 83,000 tested, about 20% had one in any assay.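 48-hour exposure, single concentration, 96-well plates; percent growth endpoint where 0 means no net growth. Active: below 10.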 Values without a mark were called inactive. Calls of active or inactive are those of the source.

As for `Cc1cccc2c(=O)c3c(sc12)c(NCCCN)nc1ccccc13`, the growth was 43.9% with T-47D breast; 65.9% in the test with BT-549 breast; -75.4% (active) in the test on MDA-MB-435 melanoma; -72% (active) in the test with SW-620 colon; -78.9% (active) with MCF7 breast; -92% (active) in the test with HCT-116 colon. The growth in the test on HCC-2998 colon is -30.9% (active); in the test with KM12 colon, -64.4% (active).
As for `COC(=O)c1c2c(c(C)[n+]([O-])c1C)C(=O)C=C(NCc1ccc(Cl)cc1)C2=O`, the growth is -33.8% (active) in the test with T-47D breast; -23.8% (active) in the test with BT-549 breast; -96.1% (active) with MDA-MB-435 melanoma; -17.3% (active) in the test with SW-620 colon; -63.2% (active) with MCF7 breast; -19.9% (active) with HCT-116 colon. The growth in the test with HCC-2998 colon was -34.6% (active); in the test on KM12 colon, -4.32% (active).
For the compound `COc1ccc(-n2ncc3c4nc(OC)c(S(=O)(=O)c5ccccc5)cc4ccc32)cc1`, the growth in the test on T-47D breast is 57%; in the test with BT-549 breast it was 53.1%; in the test on MDA-MB-435 melanoma it was 83.3%; with SW-620 colon it was 90%; with MCF7 breast, 87.9%; with HCT-116 colon, 59.7%. The growth is 96.7% with HCC-2998 colon and 90.2% in the test on KM12 colon.
For the compound `COc1cc(-c2nc3ccccc3o2)cc(CN2CCN(c3ccccc3)CC2)c1O`, the growth with T-47D breast is 91.5%; in the test with BT-549 breast, 55.3%; in the test with MDA-MB-435 melanoma, -78% (active); in the test with SW-620 colon it was 94.3%; in the test with MCF7 breast, 60.6%; in the test with HCT-116 colon, 56.4%. In addition, the growth is 85.5% with HCC-2998 colon and 49.8% in the test with KM12 colon.
As to `Cc1nc2cc(Nc3nc(Cl)nc(Nc4ccc(F)cc4)n3)ccc2n1Cc1ccccc1`, the growth was 57% in the test on T-47D breast; 90.6% in the test on BT-549 breast; 95.6% in the test on MDA-MB-435 melanoma; 84.8% in the test on SW-620 colon; 61.5% with MCF7 breast; 3.88% (active) in the test on HCT-116 colon. In addition, the growth in the test with HCC-2998 colon is 94.5%; in the test with KM12 colon, 69.2%.
Regarding `O=c1[nH]c(-c2ccccn2)nc2sc3c(c12)CCCCCC3`, the growth with T-47D breast is 42.6%; with BT-549 breast it was 62.2%; in the test with MDA-MB-435 melanoma, 46.4%; with SW-620 colon, 25%; with MCF7 breast it was 29.6%; in the test on HCT-116 colon, 24.6%. The growth with HCC-2998 colon is 53.5%; with KM12 colon it was 33.6%.
Consider `CNc1ccc(Br)cc1-c1n[nH]c(=O)[nH]c1=O`, for which the growth in the test on T-47D breast is 109%; in the test on BT-549 breast, 99.9%; with MDA-MB-435 melanoma, 98.8%; in the test on SW-620 colon, 92.9%; in the test on MCF7 breast, 90.2%; in the test on HCT-116 colon, 98.2%. Further, the values for the growth in the test on HCC-2998 colon and with KM12 colon were 107% and 111%, respectively.
As to `NS(=O)(=O)c1ccc(C(=O)N/N=C(\CS(=O)(=O)c2ccccc2)c2cc3cc(Br)ccc3o2)cc1`, the growth was 88.1% in the test on T-47D breast; 101% in the test on BT-549 breast; 73% in the test on MDA-MB-435 melanoma; 94.6% in the test with SW-620 colon; 72.3% with MCF7 breast; 90.5% in the test on HCT-116 colon. In addition, the growth with HCC-2998 colon is 94.2%; with KM12 colon, 85.6%.
In the case of `O=C1c2[nH]cc(CN[C@@H]3CCCN3)c2C(=O)c2c1c(O)c1ccccc1c2O`, the growth with T-47D breast was -72.4% (active); with BT-549 breast, 41.1%; in the test with MDA-MB-435 melanoma, -98.3% (active); in the test with SW-620 colon, -98.1% (active); in the test on MCF7 breast it was -96.5% (active); in the test with HCT-116 colon, -82.8% (active). Moreover, the results for the growth in the test on HCC-2998 colon and in the test on KM12 colon were -85.8% (active) and -89.8% (active), respectively.
Take `COc1nc2c(cc1S(=O)(=O)c1ccccc1)CCc1c-2cnn1-c1ccccc1`: the growth in the test with T-47D breast is 40.4%; in the test on BT-549 breast it was 78.7%; in the test with MDA-MB-435 melanoma, 69.3%; with SW-620 colon, 89.9%; in the test on MCF7 breast, 75.5%; in the test with HCT-116 colon it was 72.4%. Besides, the growth with HCC-2998 colon was 98.1%; in the test on KM12 colon it was 100%.
As to `COc1ccc(C2SC(C)C(=O)N2CCc2cccs2)cc1OC` (stereo not drawn), the growth was 52.9% in the test on T-47D breast; 76% in the test on BT-549 breast; 98.3% in the test with MDA-MB-435 melanoma; 102% in the test on SW-620 colon; 86.3% with MCF7 breast; 78.4% in the test with HCT-116 colon. Further, the growth in the test on HCC-2998 colon was 84%; in the test on KM12 colon, 96.3%.
Turning to `Cc1ccc(-c2nnc(COc3ccc(-c4nnc(N)s4)cc3)o2)cc1`, the growth in the test with T-47D breast was 101%; in the test on BT-549 breast, 92.9%; with MDA-MB-435 melanoma, 72.4%; in the test on SW-620 colon, 94.8%; with MCF7 breast it was 68.3%; in the test with HCT-116 colon it was 63.4%. Further, the growth in the test with HCC-2998 colon is 107%; in the test on KM12 colon it was 92.6%.
`CN1CCN(CCCn2c3c(sc4ncccc43)c(=O)n3nnc(-c4ccccc4)c23)CC1`: the growth was 113% in the test with T-47D breast; 93.5% in the test on BT-549 breast; 97.9% with MDA-MB-435 melanoma; -44.5% (active) in the test with SW-620 colon; -90.6% (active) with MCF7 breast; -92.6% (active) in the test on HCT-116 colon. Further, the growth in the test on HCC-2998 colon was 99.2%; in the test with KM12 colon, -32.1% (active).
For `COc1ccc(-n2c(SCc3cc(OC)c(OC)c(OC)c3)nc3ccc(C)cc3c2=O)c(OC)c1`, the growth with T-47D breast is 33.1%; in the test with BT-549 breast, 32.1%; with MDA-MB-435 melanoma, -55% (active); in the test with SW-620 colon, 21%; with MCF7 breast, 15.5%; with HCT-116 colon, 18.1%. Moreover, the growth in the test on HCC-2998 colon is 45.5%; in the test on KM12 colon, 18.1%.
Regarding `CC1SC(c2cccc(Oc3ccccc3)c2)N(CCc2cccs2)C1=O` (stereo not drawn), the growth in the test on T-47D breast was 0.211% (active); in the test on BT-549 breast it was -69.2% (active); with MDA-MB-435 melanoma, -43.1% (active); with SW-620 colon, -3.96% (active); with MCF7 breast, -0.665% (active); in the test with HCT-116 colon, -85.6% (active). Also, the growth in the test on HCC-2998 colon is -32.9% (active); with KM12 colon, -25.2% (active).
Regarding `O=C(Nc1nc2ccccc2[nH]1)C(=O)Nc1nc2ccccc2[nH]1`, the growth with T-47D breast is 95.4%; in the test with BT-549 breast, 108%; in the test with MDA-MB-435 melanoma, 101%; in the test with SW-620 colon it was 102%; in the test with MCF7 breast, 83.9%; in the test with HCT-116 colon it was 103%. Moreover, the values for the growth in the test on HCC-2998 colon and in the test on KM12 colon were 107% and 101%, respectively.

The values are drawn from PubChem BioAssay (NCI).
